Where a name gives a salt, the structure may show the parent alone. ± gives the standard deviation of the averaged measurements.

Assay in all cases: growth (OD600 after 10 h); higher = more growth (less inhibition)
Assay [1] has as its system E. coli TESEC Alr+ wild-type control. As to conditions: compound 0.1 mM; raw OD600 reference: median of DMSO wells 0.241, cell-free background 0.041. The protocol: (§1)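 TESEC Mtb Alr E. coli, or the Alr+ wild-type control, in 384-well plates with Prestwick library compounds at 0.1 mM and 1% DMSO, across arabinose induction levels of 1E3 to 1E7 nM. Growth is read as OD600 after 10 h at 37 °C in triplicate biological replicates.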

The test system of assay [2] is E. coli TESEC Mtb Alr. As to conditions: compound 0.1 mM. The protocol: as §1
Assay [3] has as its system E. coli TESEC Mtb Asd. To be noted: compound 0.1 mM. How it is done:
(§2)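 TESEC E. coli strains in which the native enzyme is deleted and replaced by arabinose-inducible Mtb Asd, DapB, CysH or TrpD, each grown in its selective medium. Strains were screened against the Prestwick library at 0.1 mM and 1% DMSO in 384-well format at low and high arabinose induction. Growth is read as OD600 after 10 h in triplicate.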

Assay [4] concerns E. coli TESEC Mtb DapB. To be noted: compound 0.1 mM. How it is done:
as §2

For assay [5], the system named is E. coli TESEC Alr+ wild-type control. To be noted: compound 0.1 mM; raw OD600 reference: median of DMSO wells 0.49, cell-free background 0.052. How it is done: (§3)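 TESEC Mtb Alr E. coli (ΔaraC ΔtolC ΔentC Δalr ΔdadX, arabinose-inducible Mtb Alr) or the Alr+ wild-type control strain, grown in defined M9-fructose medium without D-alanine in 96-well plates with Prestwick library compounds at 0.1 mM and 1% DMSO. Low Alr induction is 0.1 µM arabinose and high induction is 10 mM arabinose.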

For assay [6], the system named is E. coli TESEC Mtb Alr. As to conditions: compound 0.1 mM. How it is done: as §3
The source holds these as a separate data set.

The mark [7] stands for this setting: arabinose 1000 nM, raw OD600 reference: median of DMSO wells 0.294, cell-free background 0.041.
Where [8] appears, read: arabinose 10000 nM, raw OD600 reference: median of DMSO wells 0.264, cell-free background 0.041.
Where [9] appears, read: arabinose 100000 nM, raw OD600 reference: median of DMSO wells 0.201, cell-free background 0.041.
The mark [10] stands for this setting: arabinose 1000000 nM, raw OD600 reference: median of DMSO wells 0.193, cell-free background 0.041.
[11] abbreviates: arabinose 10000000 nM, raw OD600 reference: median of DMSO wells 0.146, cell-free background 0.041.
Where [12] appears, read: arabinose induction (level): High, raw OD600 reference: median of DMSO wells 0.331, cell-free background 0.041.
Where [13] appears, read: arabinose induction (level): Low, raw OD600 reference: median of DMSO wells 0.417, cell-free background 0.041.
Where [14] appears, read: arabinose induction (level): High, raw OD600 reference: median of DMSO wells […], cell-free background 0.041.
[15] abbreviates: arabinose induction (level): Low, raw OD600 reference: median of DMSO wells 0.227, cell-free background 0.041.
[16] abbreviates: arabinose 100 nM, raw OD600 reference: median of DMSO wells 0.413, cell-free background 0.052.
[17] abbreviates: arabinose 10000000 nM, raw OD600 reference: median of DMSO wells […], cell-free background 0.052.

For the compound `O=C1[C@H](CC[C@H](O)c2ccc(F)cc2)[C@@H](c2ccc(O)cc2)N1c1ccc(F)cc1` [Ezetimibe], the growth in assay [1] turned out to be 0.0438 ± 0.00074; in assay [2] (setting [7]), 0.0482 ± 0.0028; in assay [2] (setting [8]), 0.046 ± 0.00091; in assay [2] (setting [9]), 0.0462 ± 0.0037; in assay [2] (setting [10]), 0.0477 ± 0.004; in assay [2] (setting [11]), 0.0501 ± 0.0032. Moreover, the growth in assay [3] (setting [12]) is 0.101 ± 0.082; in assay [3] (setting [13]) it was 0.0479 ± 0.0012; in assay [4] (setting [14]) it was 0.0503 ± 0.003; in assay [4] (setting [15]) it was 0.04873 ± 0.00038; in assay [5], 0.0525 ± 0.0014; in assay [6] (setting [16]) it was 0.0636 ± 0.0051. In assay [6] (setting [17]), this compound showed a growth of 0.061 ± 0.01.
Turning to `CC(=O)OCC(=O)[C@@]1(OC(C)=O)[C@@H](C)C[C@H]2[C@@H]3C[C@H](F)C4=CC(=O)C=C[C@]4(C)[C@@]3(F)[C@@H](O)C[C@@]21C` [Diflorasone Diacetate], the growth was found to be 0.159 ± 0.0032 in assay [1]; 0.178 ± 0.0085 in assay [2] (setting [7]); 0.162 ± 0.0026 in assay [2] (setting [8]); 0.194 ± 0.014 in assay [2] (setting [9]); 0.112 ± 0.0026 in assay [2] (setting [10]); 0.17 ± 0.0046 in assay [2] (setting [11]). Also, the growth in assay [3] (setting [12]) turned out to be 0.263 ± 0.03; in assay [3] (setting [13]), 0.228 ± 0.008; in assay [4] (setting [14]), 0.198 ± 0.03; in assay [4] (setting [15]) it was 0.221 ± 0.0089; in assay [5], 0.398 ± 0.015; in assay [6] (setting [16]), 0.394 ± 0.014. Also, the growth in assay [6] (setting [17]) was 0.289 ± 0.0096.
Turning to `Cc1scc2c1N(C(=O)CN1CCN(C)CC1)c1ccccc1NC2=O` [Telenzepine dihydrochloride], the growth in assay [1] turned out to be 0.242 ± 0.0054; in assay [2] (setting [7]), 0.309 ± 0.0066; in assay [2] (setting [8]) it was 0.241 ± 0.0053; in assay [2] (setting [9]), 0.208 ± 0.012; in assay [2] (setting [10]) it was 0.162 ± 0.0049; in assay [2] (setting [11]) it was 0.153 ± 0.0031. Further, the growth in assay [3] (setting [12]) is 0.321 ± 0.083; in assay [3] (setting [13]), 0.442 ± 0.025; in assay [4] (setting [14]) it was 0.1919 ± 0.0014; in assay [4] (setting [15]) it was 0.264 ± 0.071; in assay [5], 0.545 ± 0.024; in assay [6] (setting [16]), 0.407 ± 0.011. This compound also registered a growth in assay [6] (setting [17]) of 0.338 ± 0.0097.
With `c1ccc(CNc2ncnc3nc[nH]c23)cc1` [Aminopurine, 6-benzyl], the growth in assay [1] was determined as 0.208 ± 0.0066; in assay [2] (setting [7]) it was 0.243 ± 0.0086; in assay [2] (setting [8]) it was 0.262 ± 0.006; in assay [2] (setting [9]), 0.19 ± 0.014; in assay [2] (setting [10]) it was 0.166 ± 0.0054; in assay [2] (setting [11]), 0.149 ± 0.013. The growth in assay [3] (setting [12]) came to 0.279 ± 0.014; in assay [3] (setting [13]) it was 0.339 ± 0.072; in assay [4] (setting [14]), 0.169 ± 0.0055; in assay [4] (setting [15]), 0.197 ± 0.022; in assay [5], 0.509 ± 0.077; in assay [6] (setting [16]), 0.416 ± 0.0048. In assay [6] (setting [17]), this compound gave a growth of 0.361 ± 0.0061.
Take `OCCN1CCN(CCCN2c3ccccc3Sc3ccc(Cl)cc32)CC1` [Perphenazine]: the growth in assay [1] is 0.0416 ± 0.00046; in assay [2] (setting [7]), 0.0411 ± 0.00082; in assay [2] (setting [8]) it was 0.0422 ± 0.00061; in assay [2] (setting [9]), 0.0431 ± 0.0021; in assay [2] (setting [10]), 0.04167 ± 0.00035; in assay [2] (setting [11]), 0.0462 ± 0.00053. Further, the growth stood at 0.0588 ± 0.0034 in assay [3] (setting [12]); 0.0626 ± 0.0018 in assay [3] (setting [13]); 0.0511 ± 0.001 in assay [4] (setting [14]); 0.0954 ± 0.078 in assay [4] (setting [15]); 0.0523 ± 0.0019 in assay [5]; 0.285 ± 0.2 in assay [6] (setting [16]). The compound also gave a growth in assay [6] (setting [17]) of 0.0538 ± 0.00074.
For `Nc1ccn([C@H]2CC[C@@H](CO)O2)c(=O)n1` [Zalcitabine], the growth was 0.246 ± 0.0044 in assay [1]; 0.2977 ± 0.0013 in assay [2] (setting [7]); 0.279 ± 0.014 in assay [2] (setting [8]); 0.198 ± 0.035 in assay [2] (setting [9]); 0.172 ± 0.0063 in assay [2] (setting [10]); 0.1518 ± 0.00067 in assay [2] (setting [11]). Further, the growth was found to be 0.288 ± 0.037 in assay [3] (setting [12]); 0.407 ± 0.035 in assay [3] (setting [13]); 0.204 ± 0.015 in assay [4] (setting [14]); 0.24 ± 0.04 in assay [4] (setting [15]); 0.4783 ± 0.0003 in assay [5]; 0.409 ± 0.016 in assay [6] (setting [16]). This compound also registered a growth in assay [6] (setting [17]) of 0.353 ± 0.02.
With `O=C1CCc2cc(OCCCCc3nnnn3C3CCCCC3)ccc2N1` [Cilostazol], the growth in assay [1] is 0.148 ± 0.028; in assay [2] (setting [7]) it was 0.194 ± 0.027; in assay [2] (setting [8]), 0.1826 ± 0.00091; in assay [2] (setting [9]), 0.125 ± 0.0036; in assay [2] (setting [10]), 0.0688 ± 0.0017; in assay [2] (setting [11]) it was 0.123 ± 0.0057. In addition, the growth in assay [3] (setting [12]) stood at 0.225 ± 0.051; in assay [3] (setting [13]), 0.285 ± 0.033; in assay [4] (setting [14]), 0.16 ± 0.013; in assay [4] (setting [15]), 0.181 ± 0.0043; in assay [5], 0.461 ± 0.015; in assay [6] (setting [16]) it was 0.411 ± 0.0062. The growth in assay [6] (setting [17]) was 0.145 ± 0.015.
On to `CC(=O)Nc1ccc(O)cc1` [Acetaminophen], for which the growth in assay [1] is 0.251 ± 0.0034; in assay [2] (setting [7]), 0.315 ± 0.0071; in assay [2] (setting [8]), 0.277 ± 0.0034; in assay [2] (setting [9]) it was 0.202 ± 0.0068; in assay [2] (setting [10]) it was 0.188 ± 0.0053; in assay [2] (setting [11]), 0.162 ± 0.0048. For the same compound, the growth was 0.473 ± 0.034 in assay [3] (setting [12]); 0.455 ± 0.0071 in assay [3] (setting [13]); 0.215 ± 0.018 in assay [4] (setting [14]); 0.251 ± 0.027 in assay [4] (setting [15]); 0.559 ± 0.083 in assay [5]; 0.407 ± 0.015 in assay [6] (setting [16]). The compound further displayed a growth in assay [6] (setting [17]) of 0.335 ± 0.011.

Values taken from the supplement of paper PMC9262897, “Low-cost anti-mycobacterial drug discovery using engineered E. coli” (Nature Communications, 2022).
